Source: PubChem
Pf growth 48h: inhibits P. falciparum growth in the first generation, 48 h | P. falciparum luciferase growth in erythrocytes, 48 h | Potency, µM (doses to about 28.7 µM), for inactives: top-dose activity change, negative = inhibition, hits mostly inhibitors | 5.9% of 310,000 active | AID 504832; further: potency means the concentration at half of the fitted maximal effect; on the % scale 0 is the no-effect control and ±100 the full control effect
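Growth was read as firefly luciferase luminescence after a 48 h, 37 C, 5% CO2 exposure of compounds to reporter-bearing P. falciparum cultures (0.1% parasitemia, 2% hematocrit final) in Albumax-supplemented RPMI 1640.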
Pf growth 96h: P. falciparum growth inhibition at 96 hours; 6.9% of 320,000 active; AID 504834; P. falciparum luciferase reporter growth, 96 h; Potency, µM (titrated, usually from 28.7 µM), for the others: top-dose activity change, negative = inhibition, hits mostly inhibitors; further: potency means the concentration at half of the fitted maximal effect; on the % scale 0 is the no-effect control and ±100 the full control effect
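Compounds incubated with erythrocytes infected by luciferase-expressing P. falciparum (2% hematocrit, 0.05% parasitemia final) for 96 hours, 37 C in 5% CO2. Growth inhibition scored as decreased luciferase luminescence.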
CHX counter: counter-screen for Shiga toxin inhibitors: cycloheximide protein synthesis inhibition | AID 2314 | max response, % | 12% of 300,000 active | cell reporter, cycloheximide protein synthesis inhibition counterscreen; in the data active means max response mostly above about 13%, no sharp cut-off; inactive means mostly below about 14%; further: read at 38.3 µM for the half of the compounds with a filed dose; 0% is about no effect
HCV inhibitor: inhibitors of hepatitis C virus infection. Huh7.5.1 HCVcc-Cre infection, luciferase reporter, 44 h. Potency, µM (highest dose often 41.8 µM), inactives show top-dose activity change, negative = inhibition, usual class: inhibitors. 3.4% of 340,000 active; further: potency means the concentration at half of the fitted maximal effect; on the % scale 0 is the no-effect control and ±100 the full control effect
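Cells (1,000/well) were plated 4 h before compound, then infected with HCVcc-Cre virus (~0.5 moi). After 44 h further culture, infection was read as luciferase luminescence following a 15 min substrate incubation at room temperature.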
Shiga inhibitor: blocks Shiga toxin action in Vero cells; Vero cells, Shiga toxin protein synthesis inhibition reporter; inhibition, % at 38.7 µM; 9.2% of 290,000 active; AID 2315; in the data active means inhibition mostly above about 28%, no sharp cut-off; inactive means mostly below about 43%; further: 0% is about no effect
HCMV antiviral: blocks human cytomegalovirus replication; 4.5% of 410,000 active; activity change, negative = inhibition, % at 57.5 µM; HFF cells, HCMV-luciferase reporter, 72 h; stronger effect = lower value; in the data active means activity change below about -60%; inconclusive means no clear call, values can overlap the other calls; inactive means above about -39%; further: on the % scale 0 is the no-effect control and ±100 the full control effect
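Two compound doses tested in HFFs infected with HCMV-luciferase, MOI 1 PFU/cell, 72 h at 37C. Lysate luminescence read with OneGlo; data normalized against buffer-only and 10uM Salinomycin inhibitor controls.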
Active calls of the source: *; i = inactive; ? = inconclusive; nt = not tested or not shown; + = active, no number; [ ] = remark or other dose. Compounds with a hit are over-represented: about 21% of the library has one in this group of screens. Unless noted, the call rests on the fitted dose curve; in most records, active means well fitted inhibition curve with a large enough effect; inconclusive means small, poorly fitted or top-dose-only effect, or another doubt; inactive means no such curve, though single readings can be large or run the other way.

SMILES	Pf growth 48h	Pf growth 96h	CHX counter	HCV inhibitor	Shiga inhibitor	HCMV antiviral
Cc1ccccc1Cn1nc(C)c(NC(=O)c2noc3c2CC(C(C)(C)C)CC3)c1C (centres undefined)	?	68%	-3	-5%	-3	?
COc1ccc(CC(=O)Nc2sccc2C#N)cc1S(=O)(=O)N1CCOCC1	-21%	-10%	nt	-19%	nt	14
CCCCN(Cc1ccccc1)C(=O)CCN1C(=O)C2C3C=CC(C3)C2C1=O (centres undefined)	-21%	19%	6	23%	-3	?
Cc1ccc(NCc2nnc(SCC(=O)Nc3ccccc3)n2CC2CCCO2)c(C)c1 (centres undefined)	-1%	nt	33*	-17%	48	-14
COC(C/C=C/C(=O)COCc1ccccc1)OC	47%	33%	18*	56%	42*	2
COc1ccc(C(=O)NCc2nnc(SCC(=O)N3CCCCC3)o2)cc1OC	nt	3.3µM*	3	0%	25	20
CCC(C(=O)OCC(=O)N(C)c1c(N)n(Cc2ccccc2)c(=O)[nH]c1=O)c1ccccc1 (centres undefined)	33%	5%	nt	11%	nt	-15
[O-]/[N+](=C\c1ccccc1)c1ccc(Br)cc1	-10%	190%	nt	7%	nt	68
CCOc1ccc(C(=O)Nc2ccc(N3CCN(C)CC3)cc2)cc1[N+](=O)[O-]	?	0%	-2	-28%	-1	52
CN1C(=O)/C(=C2\SC(N3CCCCCC3)=NC2=O)c2ccccc21	nt	4.1µM*	20*	?	32	61
Nc1nc(NCCO)nc(N2CCCCCC2)c1[N+](=O)[O-]	4%	22%	-3	-6%	-13	-37
Cc1ccc(NC(=O)CSc2nc3ncc(Cl)cc3[nH]2)c(C)c1	9%	4%	-2	-3%	32	28
O=C(Nc1ccnc(-c2ccncc2)n1)C1CC1	12%	-15%	-2	4%	-5	6
COc1ccc(NC(=O)c2sc3nc[nH]c(=O)c3c2C)cc1Cl	nt	nt	nt	nt	nt	80
CCCCn1c(N)c(N(CCOC)C(=O)CCNC(=O)c2ccc(Br)cc2)c(=O)[nH]c1=O	-2%	1%	nt	8%	nt	-20
CCn1c(SCC(=O)Nc2ccc3c(c2)OCCO3)nnc1-c1c[nH]c2ccccc12	?	?	12*	?	14	42
Cc1ccc(-c2nc(S(=O)(=O)c3ccc(F)cc3)c(N3CCN(c4ccccc4)CC3)o2)cc1	nt	nt	nt	nt	nt	-18
O=C1c2ccccc2C(=O)N1c1nc(-c2cccs2)cs1	50%	15µM*	8	-2%	10	79
CCc1nnc(NC(=O)c2ccc3c(c2)C(=O)N(C(C)(C)C)C3=O)s1	34%	47%	17*	12%	38	71
CCn1c(=O)c2cc(C(=O)N(C)c3ccc(OC)cc3OC)sc2c2ccccc21	?	10µM*	-2	?	-8	?
O=C(COC(=O)CNC(=O)c1ccco1)NCCN1C(=O)CSC1=O	11%	-14%	-3	-4%	-6	-62*
CC(=O)Nc1cc(-c2cccnc2)cn2c(-c3cccc(C(F)(F)F)c3)cnc12	nt	nt	nt	nt	nt	-62*
COc1ccc(Br)cc1/C=N/NC(=O)c1ccc2nc[nH]c2c1	18%	30%	-1	?	-7	0
CN1CCN(c2ccc([N+](=O)[O-])cc2NC(=O)c2ccccc2Cl)CC1	12µM*	?	6	-19%	15	22
O=[N+]([O-])c1ccc(C[n+]2cc(-c3ccc(Cl)c(Cl)c3)n3c2CCCCC3)cc1	?	?	-2	4%	21	-16
SMILES	Pf growth 48h	Pf growth 96h	CHX counter	HCV inhibitor	Shiga inhibitor	HCMV antiviral
Cc1cccc(N2CCN(CCNC(=O)Nc3ccc(Cl)cc3)CC2)c1C	nt	nt	nt	nt	nt	-99*
O=C(COc1ccc(F)cc1)NCC1(N2CCCCC2)CCCCC1	-16%	-2%	nt	11%	nt	-26
COc1ccc(C2CCc3cc(OC)c(OC)cc3C2NC=O)cc1OC (centres undefined)	nt	nt	nt	nt	nt	-22
COc1cc(/C=C(\C#N)c2nc3ccc(C)cc3[nH]2)cc([N+](=O)[O-])c1O	?	?	30*	9%	56*	39
CCOC(=O)N1CCC(N2C(=O)c3ccccc3C2Nc2ccc(S(=O)(=O)N3CCCCC3)cc2)CC1 (centres undefined)	?	?	-2	nt	-13	nt
CCOc1cc(CNc2ccc(N3CCCCC3)cc2)cc(Br)c1OCC(=O)NC(C)(C)C	?	13µM*	14*	?	22	-4
CCCCC(=O)Nc1cccc(-c2nc3ccccc3s2)c1	nt	nt	nt	nt	nt	26
CCCCn1c(N)c(N(CCOC)C(=O)c2cc(-c3ccc(OC)cc3)nc3ccccc23)c(=O)[nH]c1=O	9.3µM*	?	nt	-7%	nt	?
CCSc1ccc(C(=O)Nc2ccc(-c3nc4ccc(C)cc4s3)cc2)cc1	nt	nt	nt	nt	nt	40
Cc1ccc2occ(CC(=O)Nc3c(C(=O)Nc4ccc(Cl)cc4)oc4ccccc34)c2c1	nt	nt	nt	nt	nt	56
Cc1ccccc1NC(=O)c1ccc2nc(N3CCOCC3)sc2c1	-5%	?	28*	?	38*	-12
Cc1ccc(-c2[nH]n3c(=O)c4c(nc3c2C)CCCC4)cc1	0.046µM*	-28%	3	8%	-5	13
O=C(N/C(=C/c1cccs1)C(=O)N1CCOCC1)c1cccs1	-2%	9.3µM*	-3	23%	-12	-21
COc1ccc(C(=O)NCC(c2ccco2)N2CCc3ccccc32)c(OC)c1 (centres undefined)	12µM*	13µM*	nt	?	nt	1
CCN(CC(=O)NC(=O)NC1CCCCC1)Cc1nc2ccccc2c(=O)[nH]1	-17%	nt	-4	-16%	-6	15
O=C(Nn1cnc2ccccc2c1=O)c1ccccc1Cl	47%	3%	17*	3%	29	46
Cc1cccc(-n2c3nc(=O)[nH]c(=O)c-3cc3ccc(Cl)cc32)c1C	nt	nt	nt	nt	nt	-24
CCOc1ccc(-c2cc(OC(=O)c3ccccc3)c3c(C)oc(C)c3c(=O)c2)cc1	nt	nt	nt	nt	nt	11
CCn1c2ccccc2c2cc(/C=N/n3cn[nH]c3=S)ccc21	?	8.3µM*	1	11µM*	-8	-31
O=C(Nc1ccc(OCc2cc(=O)n3ccsc3n2)cc1)c1ccc(F)cc1	nt	nt	nt	nt	nt	0
CC(C)Sc1nc2c(c(=O)n(C)c(=O)n2C)n1Cc1ccc(Cl)cc1	?	?	3	10µM*	-9	-35
CCC/C=C/c1ccc(CN2C(C(C)C)C(=O)N(Cc3cn(CCC4OCCCO4)nn3)CCS2(=O)=O)cc1 (centres undefined)	nt	nt	nt	nt	nt	-5
CCCn1c(CCC(=O)Nc2ccc(OCC)cc2)nc2cccnc21	nt	nt	nt	nt	nt	-9
